Experimental data as given in PubChem BioAssay AID504332 (National Center for Advancing Translational Sciences (NCATS), 2011).
Among all 350,000 compounds or so, about 31,000 (8.9%) were called active. About 15% were inconclusive and are not listed. The call rests on the fitted dose curve; in most records, active means well fitted inhibition curve with a large enough effect; inconclusive means small, poorly fitted or top-dose-only effect; inactive means no such curve, though single readings can be large or run the other way. For the sample, actives were picked, then their nearest neighbours and some compounds at random.

The compounds below were run against Histone-lysine N-methyltransferase EHMT2 (Homo sapiens) (UniProt Q96KQ7) (assay: qHTS Assay for Inhibitors of Histone Lysine Methyltransferase G9a). Conditions: G9a H3K9 monomethylation, AlphaScreen, 2 h; series mostly up to 59 µM; activity, negative = inhibition: at the top concentration.
Method in brief: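 Chemiluminescent proximity detection of H3K9 monomethylation, read after 10 min bead incubation in the dark. Reaction: 20 nM G9a, 500 nM biotin-H3K9 peptide, 20 uM SAM cofactor, 2 h, room temperature, following 15 min enzyme-compound preincubation.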
Further: nearly all actives have a fitted effect of over 75% in size.
On the % scale 0 is the no-effect control and ±100 the full control effect; potency means the concentration at half of the fitted maximal effect.

Histone-lysine N-methyltransferase EHMT2 (Homo sapiens), sequence (Q96KQ7 913-1193 limits assumed): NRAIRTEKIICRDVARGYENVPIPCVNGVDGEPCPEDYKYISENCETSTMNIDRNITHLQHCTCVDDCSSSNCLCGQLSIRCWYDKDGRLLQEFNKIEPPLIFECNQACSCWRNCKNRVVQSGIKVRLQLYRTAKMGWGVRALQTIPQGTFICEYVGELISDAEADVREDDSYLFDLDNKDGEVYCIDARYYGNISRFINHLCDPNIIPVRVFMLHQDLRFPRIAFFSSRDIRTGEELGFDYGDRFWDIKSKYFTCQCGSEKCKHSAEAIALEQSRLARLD

Row | Compound | activity, negative = inhibition | Potency
1 | O=C1c2ccccc2C(=O)N1CCC(c1ccccc1)c1ccco1 (stereo unspecified) | 15.6% (inactive) | –
2 | COc1ccccc1Nc1c2c(nc3ccc(NC(=O)/C=C/c4cc(OC)c(OC)c(OC)c4)cc13)CCCC2 | – | 14.1 µM (active)
3 | CC1(C)O[C@@H]2[C@H](O1)[C@@H](CO)O[C@H]2n1c(N2CCCCC2)nc2c(N)ncnc21 | 9.14% [at 0.501 µM] (inactive) | –
4 | Cc1cc(C(=O)O)ccc1[N+](=O)[O-] | 3.38% [at 0.501 µM] (inactive) | –
5 | COc1cccc(CNC(=O)CN2C(=O)NC(Cc3ccccc3)(c3ccccc3)C2=O)c1 (stereo unspecified) | -1.58% [at 12.7 µM] (inactive) | –
6 | Cc1ccc(-n2ncc3c2CCCC3NC(=O)c2cnccn2)cc1C (stereo unspecified) | -6.28% [at 0.501 µM] (inactive) | –
7 | CN(CCc1ccccn1)C(=O)c1ccc(OC2CCN(CCc3ccccc3)CC2)cc1 | 21.6% [at 102 µM] (inactive) | –
8 | Cc1onc(-c2ccccc2)c1C(=O)Nc1ccccc1C#N | 14.5% [at 102 µM] (inactive) | –
9 | CCOC(=O)Cc1csc(NC(=O)CSc2nnc(-c3cccnc3)n2Cc2ccco2)n1 | -47.7% (inactive) | –
10 | CC(C)C(=O)NCC(c1cccs1)S(=O)(=O)c1ccc(F)cc1 (stereo unspecified) | -1.3% [at 102 µM] (inactive) | –
11 | Cc1cc(N2C(=O)C(O)=C(C(=O)c3ccc(C)o3)C2c2ccc(OCc3ccccc3)cc2)no1 (stereo unspecified) | – | 31.6 µM (active)
12 | COC(=O)c1cc(NC2c3ccccc3C(=O)N2c2ccc(Cl)cn2)cc(C(=O)OC)c1 (stereo unspecified) | -10.9% (inactive) | –
13 | Cc1cc(Nc2cccc(C(F)(F)F)c2)nc2ccc(NC(=O)c3ccc(=O)[nH]c3)cc12 | -0.704% (inactive) | –
14 | CO/N=C/c1ccc(N2CCN(C(=O)c3cccc(Cl)c3)CC2)c([N+](=O)[O-])c1 | – | 14.1 µM (active)
15 | NS(=O)(=O)c1ccc(CCNC(=O)CCCCCn2c(=O)[nH]c3ccccc3c2=O)cc1 | 7.65% (inactive) | –
16 | Nc1nc(SCCOc2ccccc2)n[nH]1 | 1.72% [at 12.7 µM] (inactive) | –
17 | N#Cc1nc(/C=C/c2ccc(F)cc2)oc1NC1CCCCC1 | 2.98% (inactive) | –
18 | COc1cc(OC)cc(-c2c(-c3ccc(F)cc3)c3cc(-c4ccc5cc[nH]c5c4)ccc3n2C)c1 | 26.5% [at 2.33 µM] (inactive) | –
19 | Cc1ccc(S(=O)(=O)NCCC(=O)OCC(=O)N(C)c2ccccc2)cc1 | -8.16% [at 102 µM] (inactive) | –

Row | Compound | activity, negative = inhibition | Potency
20 | CC1CC2C3CCC4=CC(=O)C=C[C@]4(C)[C@@]3(F)[C@@H](O)C[C@]2(C)[C@@]1(O)C(=O)CO (stereo partly specified) | 23.6% (inactive) | –
21 | O=C(CCc1ccccc1)Nc1nn[nH]n1 | -24.3% (inactive) | –
22 | Cc1c(NC(=S)Nc2ccccc2)c(=O)n(-c2ccccc2)n1C | 0.236% (inactive) | –
23 | COc1cc(OC)c(-n2cc(-c3ccc(Cl)cc3)[nH]c2=O)cc1Cl | – | 31.6 µM (active)
24 | CCc1cccc2c(C=C(C#N)C#N)cn(CC(=O)N3CCCCC3)c12 | – | 44.7 µM (active)
25 | Cc1cccc(C)c1OCCN1CCOCC1 | – | 11.2 µM (active)
26 | CCn1nc(C(=O)Nc2ccc(N3CCOCC3)cc2)c2ccccc2c1=O | 17.9% [at 12.7 µM] (inactive) | –
27 | CCOC(=O)CN1C(=O)C(O)(CC(=O)c2ccccn2)c2ccccc21 (stereo unspecified) | 13.3% [at 102 µM] (inactive) | –
28 | CCOC(=O)C1=C(c2ccccc2)NC(=S)NC1c1ccc(Cl)cc1 (stereo unspecified) | -11.4% [at 12.7 µM] (inactive) | –
29 | Cc1cccc(NC(=S)Nc2ccc(Br)cc2)c1 | 21.1% (inactive) | –
30 | CCn1nc(C(=O)NNC(=O)C2CSC3(C)CCC(=O)N23)c2ccccc2c1=O (stereo unspecified) | 2.22% [at 12.7 µM] (inactive) | –
31 | C=CCNC(=S)NNC(=O)COc1c(Cl)cc(Cl)cc1Cl | – | 8.91 µM (active)
32 | Nn1c(SCC(=O)Nc2nccs2)nnc1-c1ccco1 | – | 28.2 µM (active)
33 | CCC1(C)CC(=O)c2c(ccc3oc(C(=O)Nc4ccc(C(C)=O)cc4)c(C)c23)O1 (stereo unspecified) | 1.06% (inactive) | –
34 | Cc1ccccc1NC(=O)Cc1nc(COC(=O)c2ccc(C(F)(F)F)cc2)cs1 | 5.04% [at 12.7 µM] (inactive) | –
35 | O=C(NC(=O)N1CCOCC1)c1ccccc1 | -4.57% (inactive) | –
36 | CCCC(=O)NC(=S)Nc1ccc(CN2CCOCC2)cc1 | -25.8% [at 102 µM] (inactive) | –
37 | COCCNC(=S)N(Cc1cccnc1)Cc1ccc(OC)c(OC)c1 | 17.6% [at 102 µM] (inactive) | –
38 | CCN(CC)S(=O)(=O)c1cc([N+](=O)[O-])ccc1NNC(=O)Nc1ccccc1 | – | 15.8 µM (active)

Row | Compound | activity, negative = inhibition | Potency
39 | O=C(N/N=C/c1ccc(Cl)c(Cl)c1)c1ccc2nc[nH]c2c1 | -14% [at 102 µM] (inactive) | –
40 | O=C(Nc1ccc2ccccc2c1)/C(=C/c1cccc(Br)c1)NC(=O)c1ccco1 | 11.4% [at 102 µM] (inactive) | –
41 | CC(C)c1nc(CNC(=O)CC2C(=O)NCCN2Cc2ccoc2)cs1 (stereo unspecified) | -29.4% [at 102 µM] (inactive) | –
42 | Cc1ccc(-c2csc(NC(=O)Cn3[nH]c(=O)c4ccccc4c3=O)n2)cc1 | -22.3% [at 102 µM] (inactive) | –
43 | COc1ccc(S(=O)(=O)Nc2cc(C)on2)cc1NC(C)=O | 2.19% [at 12.7 µM] (inactive) | –
44 | O=C(CCS(=O)(=O)c1cc(Br)cc2c1N(C(=O)C1CC1)CC2)Nc1ccc(C(F)(F)F)cc1 | -24.3% (inactive) | –
45 | Cc1c(C(=O)Nc2cccc(Cl)c2)oc2ccc(S(=O)(=O)N3CCOCC3)cc12 | 9.55% (inactive) | –
46 | Cn1c2ccccc2c2cc(/C=C(\NC(=O)c3ccccc3)C(=O)NCC(=O)O)ccc21 | – | 50.1 µM (active)
47 | COC(=O)Cc1ccc(OC(=O)C2CCN(S(=O)(=O)c3ccc(OC)c(OC)c3)CC2)cc1 | 13.8% [at 12.7 µM] (inactive) | –
48 | O=C(Cc1cc(=O)[nH][nH]1)N/N=C/c1ccccc1[N+](=O)[O-] | 9.5% [at 102 µM] (inactive) | –
49 | COc1cc2ccccc2cc1C(=O)Nc1ccc(NC(=O)c2cccs2)cc1 | 28.3% [at 102 µM] (inactive) | –
50 | CCCCNC(=O)C1CCCN(c2nnc(C)c3c(C)n(-c4ccc(Cl)cc4)nc23)C1 (stereo unspecified) | -11% (inactive) | –
51 | CCS(=O)(=O)Nc1ccc(C2=NN(C(C)=O)C(c3cccs3)C2)cc1 (stereo unspecified) | 7.26% [at 102 µM] (inactive) | –
52 | O=C(O)CCCn1cc(NC(=O)COc2cccc(Cl)c2)cn1 | 6.71% [at 102 µM] (inactive) | –
53 | Fc1ccc(/C=N/n2c(COc3ccccc3)n[nH]c2=S)cc1 | – | 1.58 µM (active)
54 | CC(=O)c1ccc(N2CCN(S(=O)(=O)c3ccc4c(c3)CC(=O)N4C)CC2)cc1 | 0.477% [at 102 µM] (inactive) | –
55 | Cc1ccccc1CSc1nc2c([nH]c3ccccc32)c(=O)n1C | 9.49% (inactive) | –
56 | COc1ccc(-c2noc(CCC(=O)N(C)c3ccccc3C)n2)cc1 | 7.21% (inactive) | –
